Test results published in PubChem BioAssay AID1345085 (National Center for Advancing Translational Sciences (NCATS), 2018).
Records with an inconclusive call do not appear. Active and inactive are the calls of the source. The call rests on the fitted dose curve; in most records, active means well fitted cell-killing curve with a large enough effect; inconclusive means small, poorly fitted or top-dose-only effect, or effect the other way; inactive means no such curve, though single readings can be large or run the other way.

What follows are molecules tested on CAOV3 (assay: Confirmatory qHTS for gynecologic anti-cancer compounds from libraries of approved drugs and bioactive compounds). Conditions: gynecologic cancer cell panel viability, ATPlite luminescence, 48 h; series mostly up to 57.6 µM; activity change, negative = viability loss: at the top concentration.
Outline: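 ATPlite luminescence read-out of cell viability; IC50 from 11-point 1:3 titrations, 57.5 uM to 0.977 nM, 48 h compound exposure at 37 C, 5% CO2. Cells seeded at 1,000/well 16 h before dosing.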
Further: nearly all actives have a fitted effect of over 55% in size.
On the % scale 0 is the no-effect control and ±100 the full control effect; potency means the concentration at half of the fitted maximal effect.

SMILES	activity change, negative = viability loss	Potency
COc1ccc(CCC(=O)c2c(O)cc(O[C@@H]3O[C@H](CO)[C@@H](O)[C@H](O)[C@H]3O[C@@H]3O[C@@H](C)[C@H](O)[C@@H](O)[C@H]3O)cc2O)cc1O	12.1% (inactive)	
CC(C)[C@@H](CS(=O)(=O)C(C)C)N1C(=O)[C@@](C)(CC(=O)O)C[C@H](c2cccc(Cl)c2)[C@H]1c1ccc(Cl)cc1	-16.5% (inactive)	
COc1cc(Nc2ncc(F)c(Nc3ccc4c(n3)N(COP(=O)(O)O)C(=O)C(C)(C)O4)n2)cc(OC)c1OC		3.43 µM (active)
CN1CCN(CCOc2cc(OC3CCOCC3)c3c(Nc4c(Cl)ccc5c4OCO5)ncnc3c2)CC1	-11.2% (inactive)	
CCc1nc(C(N)=O)c(Nc2ccc(N3CCC(N4CCN(C)CC4)CC3)c(OC)c2)nc1NC1CCOCC1		6.72 µM (active)
COc1cc(N2CCC(N3CCN(C)CC3)CC2)ccc1Nc1ncnc(Nc2ccccc2S(=O)(=O)C(C)C)n1		15.3 µM (active)
CCN1CCN(Cc2ccc(Nc3ncc(F)c(-c4cc(F)c5nc(C)n(C(C)C)c5c4)n3)nc2)CC1	-8.37% (inactive)	
FC(F)(F)c1ccc(/C=C/c2nc(COc3ccc(CCCCn4ccnn4)cc3)co2)cc1	-31% (inactive)	
O=c1c2ccccc2nc2n1CCc1c-2[nH]c2ccccc12	-12.1% (inactive)	
